Laboratory results from PubChem BioAssay AID1963576 (National Center for Advancing Translational Sciences (NCATS), 2024).
Screen size: about 46,000 compounds; about 60 (0.1%) were called active. Another 3% or so got no clear call; they are omitted. The call rests on the fitted dose curve; in most records, active means well fitted inhibition curve with a large enough effect; inconclusive means small, poorly fitted or top-dose-only effect; inactive means no such curve, though single readings can be large or run the other way. The list comes from a sample in which actives are over-represented; it also holds similar structures and randomly drawn compounds.

Assay: Primary qHTS assay for Inhibitors of ovarian cancer metastasis using an organotypic tumor microenvironment (TME) model. Further: nearly all actives have a fitted effect of over 65% in size.
Conditions: SKOV3ip1-GFP adhesion/invasion on 3D omental model, fluorescence; series mostly up to 45.8 µM
Source text: PI: Ernst Lengyel MD., Ph.D. Department of Obstetrics and Gynecology, Section of Gynecologic Oncology University of Chicago Medicine, Chicago, Illinois. The tumor microenvironment (TME) is a key determinant of metastatic efficiency. We performed a quantitative high-throughput screen (qHTS) of diverse medicinal chemistry tractable scaffolds (44,420 compounds) and pharmacologically active small molecules (386 compounds) using a layered organotypic, robust assay representing the ovarian cancer metastatic TME. This 3D model contains primary human mesothelial cells, fibroblasts, and extracellular matrix, to which fluorescently labeled ovarian cancer cells are added. Initially, 100 compounds inhibiting ovarian cancer adhesion/invasion to the 3D model in a dose-dependent manner were identified. Of those, eight compounds were confirmed active in five high-grade serous ovarian cancer cell lines and were further validated in secondary in vitro and in vivo biological assays. […] Specifically, NCGC00117362 and PP-121 inhibited ovarian cancer adhesion, invasion, and proliferation, whereas milciclib inhibited ovarian cancer invasion and proliferation. […] To evaluate the clinical potential of NCGC00117362, structure - activity relationship studies were performed. […] The three compounds identified have promise as therapeutics for prevention and treatment of ovarian cancer metastasis.
PROTOCOL TABLE (as described by Inglese J, Shamu CE and Guy RK. 2007) SEQUENCE No. (e.g., 1, 2, 3, etc.); […] (e.g., Cells, Incubation, Reagent, etc.); VALUE; DESCRIPTION. 1; Cells; 4 uL; primary human omental fibroblast, black, clear bottom, low base, 1536-well Aurora assay plate. 2; Incubation; 48 hr; 37C. 3; Cells; 3 uL; 1,200 SKOV3ip1-GFP cells. 4; Compounds; 23nL; acoustic dispenser. 5; Incubation; 2 hr; room temperature. 6; Incubation; 16 hr; 37C. 7; Wash; 5 uL; 1x PBS. 8; Fixing; 5 uL; 4% paraformaldehyde (PFA). 9; Incubation; 15 min; room temperature 10; Wash, 5 uL; 1x PBS. 11; Detection; Fluorescence, excitation filter 488 nm, emission filter 509 nm. NOTES (numbers refer to Sequence numbers above) 1. For the 1,536-well format, 40 primary human omental fibroblasts and 400 mesothelial cells were seeded with 0.02 µg fibronectin and 0.02 µg collagen type I in 4 µL of growth media (2.3 mm2; Supplementary Fig. S1A). 2. Assay plates were incubated for 48 hours at 37 C. 3. After incubation, 1,200 SKOV3ip1-GFP were seeded in 3 µL of serum-free media (growth media minus FBS) on top of primary human omental cells. 4. Compounds or controls were added to each well immediately after the addition of the cancer cells. Compounds were screened in four doses (0.36-46 µmol/L), and the plates contained the positive control (Tomatine) in eight doses (0.035-75 µmol/L) and DMSO (equal volume controls) 5 - 6. The plates were incubated at room temperature for 2 hours and then at 37 degrees C for 16 hours. 7 - 10. Following incubation, the media were aspirated and each well washed with PBS (5 µL) and then fixed with 4% paraformaldehyde (PFA; 5 µL). After 15 minutes, the PFA solution was aspirated, PBS (5 µL) was added. 11. The number of GFP-labeled cells analyzed using a fluorescent cytometer TTP LabTech Acumen eX3 using 488 nm excitation filter and 509 nm emission filter. Data was normalized to the DMSO treated for negative and Tomatine treated wells for positive control. REFERENCES: Inglese J, Shamu CE and Guy RK, Reporting data from high throughput screening of small molecule libraries, Nature Chemical Biology, 2007, 3(8): 438-441. doi.org/10.1038/nchembio0807-438. Yasgar A, Shinn P, Jadhav A, Auld DS, Michael S, Zheng W, Austin CP, Inglese J and Simeonov A, Compound Management for Quantitative High-Throughput Screening. J. Assoc. Lab. Auto., 2008, 13: 79-89. doi: 10.1016/j.jala.2007.12.004.

Potency, inactive:
O=C(CCc1ccccc1)NCc1ccc2c(c1)CCN2C(=O)c1ccccc1, CCC(C(=O)Nc1cc(OC)ccc1OC)n1c(=O)c(C(F)(F)F)nc2ccccc21 (stereo not drawn), Cc1ccc(CNC(=O)CCc2c(C)nn(-c3ccc(N4CCCC4)nn3)c2C)cc1, CCc1ccc(S(=O)(=O)c2nnn3c2nc(N2CCN(CC)CC2)c2sccc23)cc1, CSc1ccc(CCNC(=O)c2cnn(-c3ccccc3)c2-n2cccc2)cc1, Cc1ccc(C)c(Cn2c(C)c(CNCc3ccc(F)cc3)c(C(=O)O)c2C)c1, Cc1ccc(-n2c(SCC(=O)Nc3cccc(F)c3)nc3c(oc4ccccc43)c2=O)cc1C, CCCCCn1c(=O)[nH]c2cc(C(=O)Nc3cc(C)cc(C)c3)ccc2c1=O, O=C(c1ccc(C(F)(F)F)cc1)N1CCC(c2nc(-c3ccc(S(=O)(=O)N4CCCC4)cc3)no2)CC1, Cc1cccc(N2CCN(C(=O)c3cc4c(=O)oc5ccccc5c4s3)CC2C)c1 (stereo not drawn), CN1CCN(C2(CNC(=O)COc3ccc(C(C)(C)C)cc3)CCCCC2)CC1, O=C(NCCC1=CCCCC1)c1ccc2c(c1)N(Cc1ccccc1F)C(=O)c1ccccc1S2(=O)=O, COc1ccc(C(=O)Nc2ccc3nc(N4CCCCC4)cc(C)c3c2)cc1OC, CCOC(=O)C1CCC(CN(Cc2ccc(OC)cc2)S(=O)(=O)c2ccc(F)c(C(=O)Nc3cc(C)ccc3C)c2)CC1 (stereo not drawn), COc1ccc(NC(=O)c2cnc(Nc3ccc(C)c(Cl)c3)c3ccccc23)cc1OC, CCOc1ccc(NC(=O)c2c(NC(=O)Cc3ccccc3)sc3c2CCCCC3)cc1, Cc1nn(Cc2ccc(F)cc2)c(C)c1NC(=O)c1cc(CC(C)C)on1, Cc1ccc2nc(COc3ccc(NC(=O)COc4ccccc4F)cc3)cc(=O)n2c1, O=C(CCCn1c(=O)c2cccn2c2cccnc21)NCc1ccc(F)cc1, COc1ccc(C(=O)CSc2c(C(C)C)cnc3c2c(=O)n(C)c(=O)n3C)cc1, COc1cc2ccccc2cc1C(=O)Nc1cccc(-c2nc3ccccc3o2)c1, COc1cc(Cl)c(NC(=O)C(NS(=O)(=O)c2cccs2)C(C)C)c(OC)c1 (stereo not drawn), CNc1ccc(-c2nc(-c3ccco3)no2)cc1[N+](=O)[O-], O=C(CSc1cn(CC(=O)N2CCOCC2)c2ccccc12)Nc1ccccc1, CCOC(=O)C1CCN(c2ncnc3c2c(-c2ccccc2)cn3-c2cccc(C)c2)CC1, O=C(Nc1c(-c2ccc(F)cc2)nc2ccccn12)c1cccc(F)c1, COc1ccc(/C=C/c2nc(C#N)c(NCc3ccc(F)cc3)o2)cc1OC, CCCCOc1ccc(NC(=O)c2cc3c(n(-c4ccc(Cl)cc4)c2=O)CCCC3=O)cc1
